PubChem BioAssay (EPA / NIEHS)
Records with an inconclusive call do not appear. Activity calls are given as the source filed them. The calls were made as follows: active = hit-call score of the fitted dose curve at least 0.9, where 1 is the maximum; inconclusive = response in the unintended direction; inactive = score below 0.9.

Key:
[1] = biological target: rat Adrenergic, Alpha 1, Non-selective Receptor (Adra1), Adra1a (gene 29412) (UniProt P43140); assay: NVS_GPCR_rAdra1_NonSelective: NovaScreen (NVS) G Protein-Coupled Receptor Assay for rat Adrenergic, Alpha 1, Non-selective Receptor (Adra1) (AID 2283289)
Outline: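 Chemicals first screened in duplicate at 25 uM, then actives tested in concentration series up to 50 uM. Binding measured as displacement of radioligand from rat forebrain membrane receptors, 1 h, filtration with scintillation readout; DMSO baseline.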

[2] = biological target: human Opioid Receptor Mu (Opiate Mu), OPRM1 (gene 4988) (UniProt P35372); assay: NVS_GPCR_hOpiate_mu: NovaScreen (NVS) G Protein-Coupled Receptor Assay for human Opioid Receptor Mu (Opiate Mu) (AID 2283290);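 also: hits lower bound tracer signal versus DMSO meaning displacement of the ligand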
Outline: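 Primary screen in duplicate at 25 uM, with actives followed in concentration series. CHO-derived receptor membranes, cell-free; bound radioligand read by scintillation counting after filtration at 2.5 h, decrease scored against DMSO.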

[3] = biological target: mouse Cholecystokinin, CCK1 Receptor (CCKA), Cckar (gene 12425) (UniProt O08786); assay: NVS_GPCR_mCCKAPeripheral: NovaScreen (NVS) G Protein-Coupled Receptor Assay for mouse Cholecystokinin, CCK1 Receptor (CCKA) (AID 2283285)
Procedure: (§1) NVS_GPCR_mCCKAPeripheral is a biochemical, single-readout assay that uses extracted gene-proteins from Mouse pancreatic membranes in a tissue-based cell-free assay. Measurements were taken 2 hours after chemical dosing in a 96-well plate.NVS_GPCR_mCCKAPeripheral is one of one assay component(s) measured or calculated from the NVS_GPCR_mCCKAPeripheral assay. It is designed to make measurements of radioligand binding, a form of binding reporter, as detected with scintillation counting signals by Filter-based radiodetection technology.Data from the assay component NVS_GPCR_mCCKAPeripheral was analyzed into 1 assay endpoint. This assay endpoint, NVS_GPCR_mCCKAPeripheral, was analyzed in the positive analysis fitting direction relative to DMSO as the negative control and baseline of activity. Using a type of binding reporter, loss-of-signal activity can be used to understand changes in the binding as they relate to the gene Cckar. Furthermore, this assay endpoint can be referred to as a primary readout, because the performed assay has only produced 1 assay endpoint. To generalize the intended target to other relatable targets, this assay endpoint is annotated to the gpcr intended target family, where the subfamily is rhodopsin-like receptor.
(§2) Binding assays used specific radioligands (tritiated, iodinated) with non-radioactive competitive displacement ligands in agonist or antagonist protocols (as indicated) and various reference compounds and inhibitors to titrate specific binding to receptors and transporters. Most enzyme assays (CYPs, kinases, phosphatases, proteases, HDACs) used recombinant protein and specific substrates (fluorescence mostly, some colorimetric and radioactive) and inhibitors, followed by a biochemical separation of substrate and product. All assays for the biochemical HTS were initially run in duplicate at a single concentration (10 uM for CYP450 assays and 25 uM for all others). Assay-chemical combinations meeting a pre-defined threshold (e.g., 30% inhibition and other criteria defined below) were then run in singleton concentration-response format with maximum concentration of 20 uM for CYPs and 50 uM for all others. Each assay was run with positive and negative controls, and concurrent controls on every plate. The follow-up (secondary) screen tested active chemical-pairs in concentration series, as well as a few additional assays not tested in the primary screen, some selected negative inactives, and several cases re-run in the concentration series for confirmatory purposes.

[4] = biological target: human Neurotensin Receptor (NTS), NTSR1 (gene 4923) (UniProt P30989); assay: NVS_GPCR_hNTS: NovaScreen (NVS) G Protein-Coupled Receptor Assay for human Neurotensin Receptor (NTS) (AID 2283279)
Outline: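 Compounds competed with a radiolabelled ligand for binding to CHO-derived human neurotensin receptor; bound signal counted after filtration, 1 h. Screened first at a single concentration of 25 uM in duplicate, then concentration series to 50 uM maximum for actives.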

[5] = system: rabbit Platelet Activating Factor Receptor (PAF), gene 100354046; assay: NVS_GPCR_rabPAF: NovaScreen (NVS) G Protein-Coupled Receptor Assay for rabbit Platelet Activating Factor Receptor (PAF) (AID 2283287)
Procedure: as §1, with “NVS_GPCR_rabPAF” for “NVS_GPCR_mCCKAPeripheral”, “Rabbit platelets” for “Mouse pancreatic membranes”, “1 hour” for “2 hours”, “48-well plate.NVS_GPCR_rabPAF” for “96-well plate.NVS_GPCR_mCCKAPeripheral”, “NVS_GPCR_rabPAF,” for “NVS_GPCR_mCCKAPeripheral,”, “PTAFR.” for “Cckar.”
as §2, with “Assay-chemical combinations meeting a pre-defined threshold (e.g., 30% inhibition and other criteria defined below) were then run in singleton concentration-response format with maximum concentration of 20 uM for CYPs and 50 uM for all others.” left out

[6] = biological target: rat Serotonin, 5-Hydroxytryptamine Receptor 1 (5HT1), Non-Selective Binding, Htr1a (gene 24473) (UniProt P19327); assay: NVS_GPCR_r5HT1_NonSelective: NovaScreen (NVS) G Protein-Coupled Receptor Assay for rat Serotonin, 5-Hydroxytryptamine Receptor 1 (5HT1), Non-Selective Binding (AID 2283286)
Outline: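 Binding of a radioligand to rat cortex membranes is read by filtration and scintillation counting after 1 h. Compounds were screened at 25 uM in duplicate. Actives were then titrated to a top of 50 uM. DMSO is the baseline.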

[7] = biological target: human Thromboxane A2 Receptor (TXA2), TBXA2R (gene 6915) (UniProt P21731); assay: NVS_GPCR_hTXA2: NovaScreen (NVS) G Protein-Coupled Receptor Assay for human Thromboxane A2 Receptor (TXA2) (AID 2283282);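 also: actives reduce bound radioligand signal relative to DMSO baseline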
Outline: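 Human platelet membranes tested for radioligand displacement by filtration and scintillation counting 1 h post-dose. Screened in duplicate at 25 uM; activity fitted as signal loss relative to DMSO.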

[8] = biological target: human Opioid Receptor Delta 1 (Opiate D1), OPRD1 (gene 4985) (UniProt P41143); assay: NVS_GPCR_hOpiate_D1: NovaScreen (NVS) G Protein-Coupled Receptor Assay for human Opioid Receptor Delta 1 (Opiate D1) (AID 2283280)
Outline: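 Membrane preparations from CHO cells bearing the human receptor were incubated 1 h with test chemical, and bound radioligand was counted after filtration. Actives from 25 uM duplicate screening were retested in concentration-response.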

[9] = biological target: human Vasopressin 1A Receptor (V1A), AVPR1A (gene 552) (UniProt P37288); assay: NVS_GPCR_hV1A: NovaScreen (NVS) G Protein-Coupled Receptor Assay for human Vasopressin 1A Receptor (V1A) (AID 2283284)
Outline: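 Single-concentration duplicate screen at 25 uM, with concentration-response follow-up (top 50 uM) for actives. The assay measured displacement of a radioligand from human platelet-derived receptor after 1.5 h, detected by filtration and scintillation counting.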

[10] = biological target: human Purinergic Receptor P2Y, P2RY1 (gene 5028) (UniProt P47900); assay: NVS_GPCR_hPY2: NovaScreen (NVS) G Protein-Coupled Receptor Assay for human Purinergic Receptor P2Y (AID 2283281)
Outline: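 Filtration scintillation readout of radioligand displacement on U937 extract, measured 1 h post-dosing. Single 25 uM duplicate screen, then singleton concentration series to 50 uM for chemicals passing threshold; DMSO as baseline.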

Chain of human Neurotensin Receptor (NTS), NTSR1 (gene 4923) (P30989 whole entry, looked up): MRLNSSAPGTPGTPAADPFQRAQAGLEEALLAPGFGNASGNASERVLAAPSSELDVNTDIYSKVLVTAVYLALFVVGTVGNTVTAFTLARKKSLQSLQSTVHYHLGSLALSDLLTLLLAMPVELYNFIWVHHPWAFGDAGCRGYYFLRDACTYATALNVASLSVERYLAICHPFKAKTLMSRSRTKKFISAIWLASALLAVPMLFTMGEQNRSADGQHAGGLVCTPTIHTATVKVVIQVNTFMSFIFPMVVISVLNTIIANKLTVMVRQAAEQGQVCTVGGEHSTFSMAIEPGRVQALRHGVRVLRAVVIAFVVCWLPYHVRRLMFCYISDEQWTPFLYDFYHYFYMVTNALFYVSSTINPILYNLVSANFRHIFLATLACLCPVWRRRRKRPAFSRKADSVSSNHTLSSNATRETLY
Chain of human Vasopressin 1A Receptor (V1A), AVPR1A (gene 552) (P37288 whole entry, looked up): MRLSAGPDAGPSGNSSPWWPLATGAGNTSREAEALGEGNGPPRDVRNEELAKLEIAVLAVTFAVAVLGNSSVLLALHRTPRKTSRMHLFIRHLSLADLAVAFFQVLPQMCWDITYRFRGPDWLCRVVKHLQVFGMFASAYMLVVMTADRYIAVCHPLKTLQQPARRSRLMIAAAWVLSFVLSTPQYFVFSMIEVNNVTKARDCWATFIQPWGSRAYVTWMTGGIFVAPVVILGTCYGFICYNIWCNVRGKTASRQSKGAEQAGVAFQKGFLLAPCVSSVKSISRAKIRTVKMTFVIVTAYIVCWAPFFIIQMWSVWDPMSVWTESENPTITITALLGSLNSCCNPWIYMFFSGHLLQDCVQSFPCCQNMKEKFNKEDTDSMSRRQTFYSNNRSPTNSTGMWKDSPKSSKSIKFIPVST
Chain of rat Serotonin, 5-Hydroxytryptamine Receptor 1 (5HT1), Non-Selective Binding, Htr1a (gene 24473) (P19327 whole entry, looked up): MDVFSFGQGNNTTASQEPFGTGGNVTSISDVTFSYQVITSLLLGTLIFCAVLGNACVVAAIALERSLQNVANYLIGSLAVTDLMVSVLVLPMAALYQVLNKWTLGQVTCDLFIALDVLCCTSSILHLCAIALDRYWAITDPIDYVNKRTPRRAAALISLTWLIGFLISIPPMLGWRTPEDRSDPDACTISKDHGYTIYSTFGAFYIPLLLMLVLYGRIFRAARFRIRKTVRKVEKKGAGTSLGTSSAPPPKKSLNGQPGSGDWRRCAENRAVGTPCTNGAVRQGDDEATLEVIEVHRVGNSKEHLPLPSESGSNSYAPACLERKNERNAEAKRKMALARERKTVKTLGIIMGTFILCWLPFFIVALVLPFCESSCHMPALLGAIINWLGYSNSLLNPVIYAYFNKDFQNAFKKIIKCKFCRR
Chain of human Opioid Receptor Mu (Opiate Mu), OPRM1 (gene 4988) (P35372 whole entry, looked up): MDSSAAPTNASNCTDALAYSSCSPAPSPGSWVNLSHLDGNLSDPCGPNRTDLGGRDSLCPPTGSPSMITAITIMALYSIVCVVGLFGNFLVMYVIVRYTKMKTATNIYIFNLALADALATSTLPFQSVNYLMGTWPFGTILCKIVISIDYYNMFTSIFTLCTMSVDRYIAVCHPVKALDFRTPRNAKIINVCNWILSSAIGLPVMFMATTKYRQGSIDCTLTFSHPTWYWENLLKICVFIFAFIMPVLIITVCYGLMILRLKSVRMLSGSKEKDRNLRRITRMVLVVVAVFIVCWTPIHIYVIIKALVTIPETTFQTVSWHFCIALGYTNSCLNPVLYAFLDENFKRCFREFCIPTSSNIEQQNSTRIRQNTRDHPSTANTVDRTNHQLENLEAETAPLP
Chain of mouse Cholecystokinin, CCK1 Receptor (CCKA), Cckar (gene 12425) (O08786 whole entry, looked up): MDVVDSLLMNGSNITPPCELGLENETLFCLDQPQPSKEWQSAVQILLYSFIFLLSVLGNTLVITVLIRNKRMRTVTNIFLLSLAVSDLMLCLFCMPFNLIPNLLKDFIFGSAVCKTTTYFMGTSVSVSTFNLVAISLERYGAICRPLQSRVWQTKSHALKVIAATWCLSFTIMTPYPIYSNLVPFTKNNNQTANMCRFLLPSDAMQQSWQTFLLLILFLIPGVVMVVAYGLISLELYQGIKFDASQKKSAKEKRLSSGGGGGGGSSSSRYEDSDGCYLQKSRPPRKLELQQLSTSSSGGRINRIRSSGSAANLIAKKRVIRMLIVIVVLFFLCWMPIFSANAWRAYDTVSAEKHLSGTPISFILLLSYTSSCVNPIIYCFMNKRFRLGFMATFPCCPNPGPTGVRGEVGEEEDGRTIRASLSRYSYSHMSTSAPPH
Chain of human Thromboxane A2 Receptor (TXA2), TBXA2R (gene 6915) (P21731 whole entry, looked up): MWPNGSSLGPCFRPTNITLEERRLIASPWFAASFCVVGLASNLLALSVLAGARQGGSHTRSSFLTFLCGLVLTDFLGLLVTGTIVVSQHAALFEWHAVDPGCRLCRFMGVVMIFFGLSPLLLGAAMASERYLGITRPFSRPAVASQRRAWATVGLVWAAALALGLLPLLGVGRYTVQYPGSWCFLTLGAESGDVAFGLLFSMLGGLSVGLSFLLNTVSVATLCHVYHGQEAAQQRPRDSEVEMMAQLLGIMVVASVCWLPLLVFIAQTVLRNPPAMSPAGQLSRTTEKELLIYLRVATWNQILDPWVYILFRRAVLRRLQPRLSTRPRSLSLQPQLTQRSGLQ
Chain of rat Adrenergic, Alpha 1, Non-selective Receptor (Adra1), Adra1a (gene 29412) (P43140 whole entry, looked up): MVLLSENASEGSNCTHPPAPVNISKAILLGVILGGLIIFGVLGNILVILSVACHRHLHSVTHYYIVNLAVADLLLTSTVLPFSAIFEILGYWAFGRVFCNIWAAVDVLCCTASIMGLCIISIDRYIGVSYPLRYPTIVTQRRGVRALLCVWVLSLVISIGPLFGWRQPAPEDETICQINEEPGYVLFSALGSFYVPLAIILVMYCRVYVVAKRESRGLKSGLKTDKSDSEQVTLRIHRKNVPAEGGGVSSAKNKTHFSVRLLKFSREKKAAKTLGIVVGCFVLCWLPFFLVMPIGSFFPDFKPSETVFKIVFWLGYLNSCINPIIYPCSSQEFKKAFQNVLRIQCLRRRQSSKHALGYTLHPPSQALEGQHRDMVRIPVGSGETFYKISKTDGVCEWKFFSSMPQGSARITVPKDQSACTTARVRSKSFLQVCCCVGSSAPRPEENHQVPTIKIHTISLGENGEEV
Chain of human Opioid Receptor Delta 1 (Opiate D1), OPRD1 (gene 4985) (P41143 whole entry, looked up): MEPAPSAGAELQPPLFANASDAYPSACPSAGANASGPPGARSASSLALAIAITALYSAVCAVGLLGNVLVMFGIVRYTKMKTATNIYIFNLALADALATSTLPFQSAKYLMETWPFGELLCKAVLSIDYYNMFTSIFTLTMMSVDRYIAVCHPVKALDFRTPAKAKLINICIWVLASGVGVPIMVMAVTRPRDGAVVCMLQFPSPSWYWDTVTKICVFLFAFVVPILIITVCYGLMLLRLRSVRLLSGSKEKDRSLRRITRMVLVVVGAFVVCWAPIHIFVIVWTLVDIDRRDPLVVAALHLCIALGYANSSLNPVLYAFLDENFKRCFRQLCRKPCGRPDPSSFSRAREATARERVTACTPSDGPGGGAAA
Chain of human Purinergic Receptor P2Y, P2RY1 (gene 5028) (P47900 whole entry, looked up): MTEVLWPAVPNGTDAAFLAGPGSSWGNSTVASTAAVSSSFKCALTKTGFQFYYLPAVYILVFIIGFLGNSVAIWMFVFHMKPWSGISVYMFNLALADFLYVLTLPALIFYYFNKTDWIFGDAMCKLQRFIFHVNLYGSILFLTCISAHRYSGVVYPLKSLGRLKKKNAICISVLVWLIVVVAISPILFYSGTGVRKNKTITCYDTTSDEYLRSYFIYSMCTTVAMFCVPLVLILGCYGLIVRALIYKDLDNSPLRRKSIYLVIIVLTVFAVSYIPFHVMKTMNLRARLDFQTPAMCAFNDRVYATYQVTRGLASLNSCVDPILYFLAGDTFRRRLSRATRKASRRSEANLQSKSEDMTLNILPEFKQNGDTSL

SMILES: Nc1nc(N)nc(NC2CC2)n1
- outcome [1]: inactive

SMILES: CCc1cccc(C)c1N(C(=O)CCl)C(C)COC (stereo not drawn)
- AC50 [2]: 5.26 µM (active)

SMILES: CCc1cccc(CC)c1N(COC)C(=O)CCl
- AC50 [2]: 4.96 µM (active)

SMILES: CCCSP(=O)(OCC)Oc1ccc(Br)cc1Cl (stereo not drawn)
- outcome [3]: inactive
- AC50 [2]: 4.96 µM (active)

SMILES: CCCCOC(=O)[C@@H](C)Oc1ccc(Oc2ccc(C#N)cc2F)cc1
- outcome [4]: inactive
- outcome [5]: inactive

SMILES: CC1=NNC(=O)N(/N=C/c2cccnc2)C1
- outcome [4]: inactive

SMILES: COP(=O)(OC)OC(Br)C(Cl)(Cl)Br (stereo not drawn)
- outcome [5]: inactive
- AC50 [2]: 8.83 µM (active)

SMILES: CCCCSP(=O)(SCCCC)SCCCC
- outcome [4]: inactive

SMILES: CCOP(=S)(OCC)Oc1cc(C)nc(C(C)C)n1
- outcome [4]: inactive
- outcome [6]: inactive

SMILES: COc1cc(OC)nc(Sc2cccc(Cl)c2C(=O)O)n1
- AC50 [7]: 4.45 µM (active)

SMILES: CC[C@H](C)[C@H]1O[C@]2(C=C[C@@H]1C)C[C@@H]1C[C@@H](C/C=C(\C)[C@@H](O[C@H]3C[C@H](OC)[C@@H](O[C@H]4C[C@H](OC)[C@@H](NC)[C@H](C)O4)[C@H](C)O3)[C@@H](C)/C=C/C=C3\CO[C@@H]4[C@H](O)C(C)=C[C@@H](C(=O)O1)[C@]34O)O2
- AC50 [4]: 0.00229 µM (active)
- AC50 [8]: 15.5 µM (active)
- AC50 [7]: 14.5 µM (active)
- outcome [9]: inactive
- AC50 [3]: 10.4 µM (active)
- AC50 [2]: 15 µM (active)

SMILES: C#CCC1=C(C)C(OC(=O)C2C(C=C(C)C)C2(C)C)CC1=O (stereo not drawn)
- outcome [3]: inactive
- AC50 [5]: 10.9 µM (active)

SMILES: C[Si](Cn1cncn1)(c1ccc(F)cc1)c1ccc(F)cc1
- AC50 [3]: 25 µM (active)
- AC50 [5]: 6.38 µM (active)
- AC50 [2]: 9.11 µM (active)

SMILES: CNC(=O)ON=C(C)SC
- outcome [5]: inactive

SMILES: COc1cccc(C(=O)NN(C(=O)c2cc(C)cc(C)c2)C(C)(C)C)c1C
- outcome [9]: inactive

SMILES: FC(F)C(F)(F)OCC(Cn1cncn1)c1ccc(Cl)cc1Cl (stereo not drawn)
- outcome [7]: inactive
- AC50 [2]: 9.52 µM (active)

SMILES: CN(C)C(=O)Nc1cccc(C(F)(F)F)c1
- outcome [6]: inactive

SMILES: CN(C)[C@@H]1C(=O)C(C(N)=O)=C(O)[C@@]2(O)C(=O)C3=C(O)c4c(O)cccc4[C@@](C)(O)[C@H]3[C@H](O)[C@@H]12
- outcome [10]: inactive
- outcome [7]: inactive

SMILES: CC(C)=CC1C(C(=O)OCN2C(=O)C3=C(CCCC3)C2=O)C1(C)C (stereo not drawn)
- AC50 [5]: 7.72 µM (active)
- outcome [1]: inactive

SMILES: CCOP(=S)(OCC)OC(Cl)C(Cl)(Cl)Cl (stereo not drawn)
- outcome [1]: inactive

SMILES: CCOP(=O)(OCC)Oc1cc(C)nc(C(C)C)n1
- outcome [6]: inactive

SMILES: S=C1NCCN1
- outcome [2]: inactive

SMILES: CCC(=O)Nc1ccc(Cl)c(Cl)c1
- outcome [6]: inactive

SMILES: CCCOCC(=Nc1ccc(Cl)cc1C(F)(F)F)n1ccnc1
- AC50 [2]: 7.33 µM (active)

SMILES: CCOP(=S)(Oc1cnc(C(C)(C)C)nc1)OC(C)C (stereo not drawn)
- AC50 [5]: 11.5 µM (active)

SMILES: O=C(O)c1cc(Oc2ccc(C(F)(F)F)cc2Cl)ccc1[N+](=O)[O-]
- outcome [8]: inactive

SMILES: CCC(=NOC/C=C/Cl)C1=C(O)CC(C2CCOCC2)CC1=O (stereo not drawn)
- outcome [9]: inactive

SMILES: CCCCOC(=O)c1ccccc1C(=O)O
- outcome [1]: inactive
